# Compound activity as filed in PubChem BioAssay.
# Most compounds without a hit are left out; they make up all but 19% or so of the library.
# HT1080 IDH1KD tx = kills HT-1080 cells with IDH1 knockdown. Potency, µM (titrated, usually from 46.1 µM), inactives show at the top dose activity, negative = toxicity, actives largely listed as cytotoxic. HT-1080 IDH1 knockdown viability, ATP luminescence, 48 h. 360,000 tested, 2% active;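 also: potency is read from the fitted curve at half-maximal effect; 0% = DMSO wells and -100% = cell-free medium wells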
#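 Knockdown cells (IDH1KD HT-1080) received compounds 2 h after plating at 750 cells/well and were kept 48 h at 37 °C in 5% FBS RPMI. A CellTiter-Glo luminescence read gave % activity for curve fitting.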
# TDP1 cell CPT = growth inhibition of DT40 Tdp1-/-;hTDP1 cells with camptothecin (screen for TDP1 inhibitors); chicken DT40 Tdp1-/-;hTDP1 cells + 20 nM CPT, ATP luminescence, 48 h; 420,000 tested, 12% active; Potency, µM (highest dose often 46.2 µM), without a hit: top-dose activity change, negative = growth inhibition, most hits filed as inhibitors; AID 686979; also: potency is read from the fitted curve at half-maximal effect; nearly all actives have a fitted effect of over 55% in size
#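 Chicken DT40 Tdp1-/- cells stably complemented with human TDP1 were seeded at 400 cells/well in medium containing 20 nM camptothecin, exposed to pin-transferred compounds, and grown at 37 °C for at least 48 hr. Viability was read as ATP luminescence.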
# IL-1B inflam inh = blocks inflammasome-driven IL-1 beta release; activity change, % at 57.5 µM; AID 743279; 360,000 tested, 4.7% active; THP-1 LPS/ATP IL-1B secretion, AlphaLISA, 16 h; active compounds read low; in the data active = activity change below about -50%; inconclusive = mostly about -30% to -49%
#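 THP-1 cells pretreated 1 hr with compounds (up to 57.5 uM final), then stimulated with LPS (250 ng/mL final) plus ATP (1.25 mM final); secreted IL-1B measured by AlphaLISA after 16 hr, decreased signal indicating inhibition.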
# ELG1 DNA repair = ELG1-dependent DNA repair inhibition; HEK293T ELG1-luciferase reporter, luminescence, 16 h; DNA damage induced by 5-fluorouridine; Potency, µM (highest dose often 46.1 µM), for the others: at the highest dose activity change, negative = inhibition, hits mostly inhibitors; AID 504467; 330,000 tested, 2.3% active; also: potency is read from the fitted curve at half-maximal effect; nearly all actives have a fitted effect of over 55% in size
#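 5-Fluorouridine DNA damage + compound/DMSO, 2,000 cells/well, 16 h, 37 °C/5% CO2. ONE-Glo, 30 min RT, luminescence. Readout = decrease in reporter signal.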
# HT1080NT lethal = kills 2HG-producing HT-1080-NT fibrosarcoma cells; HT-1080-NT fibrosarcoma viability, CellTiter-Glo ATP luminescence, 48 h; Potency, µM (titrated, usually from 46.1 µM), without a hit: top-dose activity, negative = less viability, usual class: cytotoxic; 360,000 tested, 1.6% active; AID 686970;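 also: NT is the 2HG producing partner of a matched IDH1 knockdown line; potency is read from the fitted curve at half-maximal effect; 0% = DMSO-treated cells and -100% = media-only wells without cells; nearly all actives have a fitted effect of over 55% in size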
#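 Read-out is CellTiter-Glo luminescence after 10 minutes at room temperature, following 48 hours' compound treatment of HT-1080-NT cells (750 cells/well, RPMI, 5% FBS, 37 degrees C).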
# DT40 TDP1 no CPT = qHTS for Inhibitors of human tyrosyl-DNA phosphodiesterase 1 (TDP1): qHTS in cells in absence of CPT | 420,000 tested, 15% active | Potency, µM (top dose mostly 46.2 µM), inactives show at the highest dose activity change, negative = growth inhibition, actives largely listed as inhibitors | DT40 Tdp1-/- hTDP1 cells, no CPT, ATP luminescence, 48 h; also: potency is read from the fitted curve at half-maximal effect; nearly all actives have a fitted effect of over 55% in size
#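 Growth kinetics read by CellTiter-Glo luminescence after ≥48 hr at 37 °C. Cells: DT40 Tdp1-/- stably carrying human TDP1, 400 per well, compound exposure in the absence of CPT (DMSO vehicle).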
# The depositor's hits bear a star; ? = inconclusive; · = not tested or not shown; [ ] = another dose, or the depositor's remark. Unless noted, calls follow the shape of the dose curve; as a rule, active = well fitted curve in the direction sought with a large enough effect; inconclusive = small, poorly fitted or top-dose-only effect, or another doubt; inactive = no such curve, though single readings can be large; an effect the other way counts as inactive or inconclusive. Unless noted, % is scaled to controls: 0 for no effect and ±100 for the full control effect.
SMILES,HT1080 IDH1KD tx,TDP1 cell CPT,IL-1B inflam inh,ELG1 DNA repair,HT1080NT lethal,DT40 TDP1 no CPT
COc1cc(OC)cc(C(=O)Nc2ccc3nc4n(c(=O)c3c2)CCCCC4)c1,-21%,?,-10,?,-30%,12µM*
CC(OC(=O)CC1CCCC1)C(=O)Nc1ccc(Cl)cn1 (stereo not given),11%,-10%,-12,14%,1%,-8%
COc1ccccc1CNc1nc(NCc2cnc(C)cn2)c2sccc2n1,-15%,?,26,·,-25%,?
COc1ccc(Cl)cc1NC(=O)CN(C)C(=O)c1ccc2c(c1)CC(c1ccccc1)OC2=O (stereo not given),-3%,15µM*,-3,?,0%,16µM*
Cc1cc(C)nc(-n2nc(C)cc2NC(=O)CN2CCCC(C)C2)n1 (stereo not given),2µM*,?,-15,-11%,1.3µM*,?
COc1ccc(C(=O)C(CN2CCCC2)c2ccccc2)cc1 (stereo not given),13µM*,4µM*,-109*,16µM*,11µM*,3.2µM*
CS(=O)(=O)Nc1ccc(C(=O)NCCSC2CCCCC2)cc1,-18%,?,5,?,-5%[9.24 µM],-15%
CCN(c1ccccc1)S(=O)(=O)c1ccc(Cl)c(C(=O)NCCc2ccc(OC)cc2)c1,-1%,18µM*,5,-18%,-1%,?
COc1cc(C2NC(=O)NC(C)=C2C(=O)Nc2cc(C)cc(C)c2)ccc1O (stereo not given),·,-4%,·,·,·,?
Cc1ccc(S(=O)(=O)N2CCN(c3cc4c(cc3[N+](=O)[O-])n(C)c(=O)n4C)CC2)cc1,0%,?,-27,7.3µM*,-6%,16µM*
COc1ccc(S(=O)(=O)N2CCC3CC2c2c(-c4ccc(C(F)(F)F)cc4)cccc23)cc1 (stereo not given),-22%,4.6µM*,10,·,11%,5.2µM*
COCCn1c(N2CCN(c3ccc(OC)cc3)CC2)nc2c1c(=O)n(C)c(=O)n2C,-8%,?,0,18µM*,2%[9.24 µM],?
O=C(N/N=C/c1ccc([N+](=O)[O-])o1)C1CC1,?,7.3µM*,13,?,-13%,23µM*
Cc1ccc(Cl)cc1N1CCN(S(=O)(=O)c2c(C(=O)N3CCOCC3)c(C)n(C)c2C)CC1,-1%,?,-15,?,-9%,?
COc1cc(C)c(NC(=S)Nc2cccc(Cl)c2)cc1OC,1%,-12%,-8,14%,2%,-23%
Cc1cc(C)nc(SCc2ccc(C(=O)N/N=C/c3cccc(O)c3O)cc2)n1,2.3µM*,5.2µM*,44,-13%,?,5.8µM*
CCC(O)(CC)C(=O)N/N=C/c1cc(Br)cc(Br)c1O,?,21µM*,77,23µM*,?,15µM*
CC1CCC(NC(=O)c2cccc(S(=O)(=O)NCc3ccccc3)c2)CC1 (stereo not given),-9%,-27%,-16,-14%,-2%,?
O=C(C[C@@H]1CC[C@@H](NC(=O)Nc2cccc(F)c2)[C@@H](CO)O1)NCC1CCCCC1,11%,10%,-20,·,12%,-30%
Cc1ccc(CN(Cc2ccco2)c2cnc(S(C)(=O)=O)nc2C(=O)Nc2ccc(Br)cc2)o1,·,18µM*,·,·,·,?
COCCSc1nnc(NC(=O)C2CC(=O)N(CCc3ccc(F)cc3)C2)s1 (stereo not given),4%,1%,28,0%,13%,?
CCc1nnc(NC(=O)c2nc(Cl)ccc2Cl)s1,28%,-4%,-1,16%,29%,3%
COCCCNC(=O)c1cn(CC(C)C)c(=O)c2c1c1ccccc1n2C,-3%,?,-20,-24%,1%,-25%
O=C(Nc1ccc2c(c1)CN(Cc1ccccc1O)CC2)C1CCCO1 (stereo not given),5%,-12%,12,?,8%,-13%
O=C(OCC(=O)N1CCN(C(=O)c2ccco2)CC1)c1ccc(Cl)nc1,5%,-2%,8,0%,0%,-1%
SMILES,HT1080 IDH1KD tx,TDP1 cell CPT,IL-1B inflam inh,ELG1 DNA repair,HT1080NT lethal,DT40 TDP1 no CPT
COc1ccccc1OCC(=O)NCC1CCCN(C(=O)c2ccccc2SC)C1 (stereo not given),8%,?,14,15%,10%,15µM*
COC(=O)c1sc(-c2ccc(Cl)cc2)cc1NC(=O)/C=C/C(=O)O,?,5.8µM*,-95*,-23%,?,6.5µM*
CSc1nc(N2CCOCC2)c2c3c(sc2n1)CCCC3,-8%[9.24 µM],?,-4,-3%,-11%,13µM*
Cc1ccc(-c2ccc(/C=C3\C(=O)ON=C3c3ccccc3)o2)c([N+](=O)[O-])c1,-24%,8.2µM*,-107*,?,?,16µM*
CC(=O)N1N=C(c2ccco2)CC1c1cc2ccc(C)cc2nc1Cl (stereo not given),10%,?,0,?,11%,?
CCc1c(-c2ccccc2)nc2ccccc2c1C(=O)NC(C)c1ccccc1 (stereo not given),·,?,·,·,·,23µM*
C=CC[C@H](CC(=O)OC(C)(C)C)C(=O)OC[C@H]1CCCN1C(=O)[C@@H](CC=C)CC(=O)N(CCO)Cc1ccccc1,-12%,18µM*,?,?,-7%,21µM*
C=CCNc1nc2c(c(=O)[nH]c(=O)n2C)n1CCOc1ccccc1,-13%,-5%,41,-8%,-7%,?
COc1ccc(NC(=O)c2ccc(NC3=NC4CS(=O)(=O)CC4S3)cc2)cc1 (stereo not given),6%,-1%,6,11%,5%,-15%
O=C1CC(SC(=Nc2ccccc2)Nc2ccccc2)C(=O)N1c1ccc(Cl)cc1 (stereo not given),-12%,?,15,10%,-13%,?
O=C(C1CCCCC1)N1CCN=C1SCc1cccc([N+](=O)[O-])c1,-17%,?,-94*,?,-3%,?
O=C(Nc1ccc2nc3n(c(=O)c2c1)CCCC3)c1cccc([N+](=O)[O-])c1,2%,9%,-6,3%,11%,-12%
COc1ccc(C(=O)C2CCCN(C(=O)Cn3nc(C)cc3C)C2)cc1F (stereo not given),-1%,-12%,-4,14%,8%,12%
CCOC(=O)N1CCN(C(=O)c2ccc(S(=O)(=O)Nc3ccccc3)cc2)CC1,-6%,12µM*,37,-11%,-1%,?
